The source of these data is PubChem BioAssay (NCATS).

Assay [1] has as its target Calcium and integrin-binding protein 1 (Homo sapiens) (UniProt Q99828). Kind of assay: Primary qHTS for Identification of Calcium Integrin Binding Protein 1 (CIB1) Competitor (AID 1508620).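 Note: GST tagged CIB1 binding a fluorescein labelled alphaIIb integrin peptide tracer; top concentration of the series differs between compounds; % is set by controls: 0 for no effect and ±100 for the full control effect.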 The note with it: CIB1-GST / FITC-alphaIIb peptide fluorescence polarization; series mostly up to 57.7 µM. The method in brief: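 CIB1-GST (1 uM final) and compound incubated 15 min at room temperature before adding FITC-alphaIIb peptide tracer (100 nM final). Competition for binding read by fluorescence polarization (ex 480, em 540) after another 15 min at room temperature.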

Assay [2] in a line: Primary qHTS for small molecule stabilizers of the endoplasmic reticulum resident proteome: Secreted ER Calcium Modulated Protein (SERCaMP) assay (AID 1508630). Note: % is set by controls: 0 for no effect and ±100 for the full control effect. The note with it: SH-SY5Y GLuc-SERCaMP (Gaussia luciferase released on ER calcium loss) secretion, thapsigargin, luminescence; series mostly up to 38.4 µM. The gist of the method:
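GLuc-SERCaMP-expressing SH-SY5Y cells, pretreated 16 h with compound, are challenged with thapsigargin to empty ER calcium stores; after 4 h, coelenterazine is added directly to the medium and luminescence is imaged.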
(qHTS replaces the single test concentration by a dilution series.)

Assay [3] deals with Cytochrome P450 2D6 (Homo sapiens) (UniProt P10635). Kind of assay: Cytochrome P450 family 2 subfamily D member 6 (CYP2D6) small molecule antagonists: luciferase biochemical (cell-free) qHTS assay (AID 1645840; active = well fitted curve in the direction sought with a large enough effect in the repeat runs; an effect the other way counts as inactive or inconclusive; note: % is set by controls: 0 for no effect and ±100 for the full control effect; nearly all actives have a fitted effect of over 55% in size). Particulars: P450-Glo CYP2D6 enzyme, luciferin luminescence, 1 h; series mostly up to 57.4 µM. The gist of the method: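 P450-Glo luminescent screen: recombinant CYP2D6 enzyme–proluciferin substrate mix preincubated with compound 10 min at room temperature, then NADPH regeneration added for 1 h at room temperature. Detection reagent added for 20 min; luciferin light read as relative luminescence units.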
Sequence of Cytochrome P450 2D6 (Homo sapiens) (P10635 whole entry, looked up): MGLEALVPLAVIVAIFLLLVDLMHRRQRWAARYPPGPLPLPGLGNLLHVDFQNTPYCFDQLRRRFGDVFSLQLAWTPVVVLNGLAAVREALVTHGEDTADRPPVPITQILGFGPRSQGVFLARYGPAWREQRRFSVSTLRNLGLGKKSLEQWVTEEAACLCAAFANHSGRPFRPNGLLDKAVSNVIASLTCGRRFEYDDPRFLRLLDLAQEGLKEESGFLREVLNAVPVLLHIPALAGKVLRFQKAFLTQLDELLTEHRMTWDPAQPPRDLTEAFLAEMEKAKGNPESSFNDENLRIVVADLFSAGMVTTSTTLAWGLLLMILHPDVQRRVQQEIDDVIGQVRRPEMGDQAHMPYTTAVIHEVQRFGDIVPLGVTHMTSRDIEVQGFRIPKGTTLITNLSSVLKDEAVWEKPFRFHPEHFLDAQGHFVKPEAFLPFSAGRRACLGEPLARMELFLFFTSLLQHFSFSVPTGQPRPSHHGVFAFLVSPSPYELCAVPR

The target of assay [4] is Cytochrome P450 2C9 (Homo sapiens) (UniProt P11712). Kind of assay: Cytochrome P450 family 2 subfamily C member 9 (CYP2C9) small molecule antagonists: luciferase biochemical (cell-free) qHTS assay (AID 1645842; active = well fitted curve in the direction sought with a large enough effect in the repeat runs; an effect the other way counts as inactive or inconclusive; note: potency is the fitted concentration of half-maximal effect; nearly all actives have a fitted effect of over 55% in size). The note with it: P450-Glo CYP2C9 enzyme assay, luciferin luminescence; series mostly up to 57.4 µM. The gist of the method:
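Luminescence, after 20 min with luciferin detection reagent, reflected CYP2C9 turnover during a 1 h NADPH-driven reaction at 37C. Enzyme-substrate mix contained 0.4% bovine serum albumin and was preincubated with compound 10 min at room temperature.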

A short description of assay [5]: Primary qHTS for inhibitors of nuclear receptor binding SET domain protein 2 (NSD2) in an isogenic RCH-ACV NSD2 p.E1099K mutant (9B) (AID 1645876). Note: nearly all actives have a fitted effect of over 70% in size. The note with it: RCH-ACV NSD2 E1099K (9B) viability, CellTiter-Glo, 72 h; series mostly up to 44.9 µM.
Assay [6] in a line: Primary qHTS for inhibitors of nuclear receptor binding SET domain protein 2 (NSD2) in an RCH-ACV wild type WT cells (2C) (AID 1645877). Note: nearly all actives have a fitted effect of over 70% in size. The note with it: RCH-ACV (leukaemia line) NSD2 WT (2C) viability, CellTiter-Glo, 72 h; series mostly up to 44.9 µM.
For assay [7], the target named is Catechol O-methyltransferase (Homo sapiens) (UniProt P21964). Nature of the assay: Confirmatory Screen for Target Class Profiling of Small Molecule Inhibitors of Methyltransferases (AID 1745852; calls by dose curve; for activity change, negative = inhibition: % is set by controls: 0 for no effect and ±100 for the full control effect). Particulars: MTase-Glo luminescence, SAH detection, recombinant enzyme; measured here: COMT max response; stronger effect = lower value.
Sequence of Catechol O-methyltransferase (Homo sapiens) (P21964 whole entry, looked up): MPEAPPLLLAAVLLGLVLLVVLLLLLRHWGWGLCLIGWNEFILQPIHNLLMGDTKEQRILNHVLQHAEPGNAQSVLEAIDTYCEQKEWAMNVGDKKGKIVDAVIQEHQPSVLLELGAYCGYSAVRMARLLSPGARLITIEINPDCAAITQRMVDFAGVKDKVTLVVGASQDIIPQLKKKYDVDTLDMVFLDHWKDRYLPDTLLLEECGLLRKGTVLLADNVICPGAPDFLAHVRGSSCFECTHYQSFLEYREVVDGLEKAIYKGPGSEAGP
For assay [8], the target named is Guanidinoacetate N-methyltransferase (Homo sapiens) (UniProt Q14353). The assay is described as above. The note with it: MTase-Glo luminescence, SAH detection, recombinant enzyme; activity change, negative = inhibition: at 57.3 µM (top of the series); series mostly up to 57.3 µM.
Assay [9] has as its target Nicotinamide N-methyltransferase (Homo sapiens) (UniProt P40261). The assay is described as above. The note with it: MTase-Glo luminescence, SAH detection, recombinant enzyme; measured here: NNMT max response; stronger effect = lower value.
The target in assay [10] is Phenylethanolamine N-methyltransferase (Homo sapiens) (UniProt P11086). Described as above. The note with it: MTase-Glo luminescence, SAH detection, recombinant enzyme; measured here: PNMT max response; stronger effect = lower value.
Sequence of Phenylethanolamine N-methyltransferase (Homo sapiens) (P11086 whole entry, looked up): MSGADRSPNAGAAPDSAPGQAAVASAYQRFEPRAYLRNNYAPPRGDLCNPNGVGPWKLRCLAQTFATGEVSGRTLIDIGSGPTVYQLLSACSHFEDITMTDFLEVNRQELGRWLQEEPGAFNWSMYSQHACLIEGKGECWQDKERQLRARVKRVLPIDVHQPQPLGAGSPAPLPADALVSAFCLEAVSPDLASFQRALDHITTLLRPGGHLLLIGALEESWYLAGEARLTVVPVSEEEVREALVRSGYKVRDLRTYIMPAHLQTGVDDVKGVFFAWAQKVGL

Results filed as inconclusive are left out. The source made the active and inactive calls. Unless noted, calls come from the whole dose curve; as a rule, active = well fitted curve in the direction sought with a large enough effect; inconclusive = small, poorly fitted or top-dose-only effect, or another doubt; inactive = no such curve, though single readings can be large; an effect the other way counts as inactive or inconclusive.

Sequence of Nicotinamide N-methyltransferase (Homo sapiens) (P40261 whole entry, looked up): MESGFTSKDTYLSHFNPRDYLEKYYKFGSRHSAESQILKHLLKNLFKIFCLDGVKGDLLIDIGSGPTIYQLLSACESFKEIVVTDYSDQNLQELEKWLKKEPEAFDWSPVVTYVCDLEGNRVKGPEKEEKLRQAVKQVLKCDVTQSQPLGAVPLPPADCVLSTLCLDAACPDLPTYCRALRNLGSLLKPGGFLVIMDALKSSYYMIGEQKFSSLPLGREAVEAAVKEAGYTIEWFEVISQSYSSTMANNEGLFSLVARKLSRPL
Sequence of Calcium and integrin-binding protein 1 (Homo sapiens) (Q99828 whole entry, looked up): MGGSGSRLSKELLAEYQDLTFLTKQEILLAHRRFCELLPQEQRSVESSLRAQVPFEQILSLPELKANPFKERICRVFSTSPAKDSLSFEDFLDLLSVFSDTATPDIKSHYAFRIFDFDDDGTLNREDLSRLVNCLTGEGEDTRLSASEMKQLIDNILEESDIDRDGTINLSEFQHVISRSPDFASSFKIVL
Sequence of Cytochrome P450 2C9 (Homo sapiens) (P11712 whole entry, looked up): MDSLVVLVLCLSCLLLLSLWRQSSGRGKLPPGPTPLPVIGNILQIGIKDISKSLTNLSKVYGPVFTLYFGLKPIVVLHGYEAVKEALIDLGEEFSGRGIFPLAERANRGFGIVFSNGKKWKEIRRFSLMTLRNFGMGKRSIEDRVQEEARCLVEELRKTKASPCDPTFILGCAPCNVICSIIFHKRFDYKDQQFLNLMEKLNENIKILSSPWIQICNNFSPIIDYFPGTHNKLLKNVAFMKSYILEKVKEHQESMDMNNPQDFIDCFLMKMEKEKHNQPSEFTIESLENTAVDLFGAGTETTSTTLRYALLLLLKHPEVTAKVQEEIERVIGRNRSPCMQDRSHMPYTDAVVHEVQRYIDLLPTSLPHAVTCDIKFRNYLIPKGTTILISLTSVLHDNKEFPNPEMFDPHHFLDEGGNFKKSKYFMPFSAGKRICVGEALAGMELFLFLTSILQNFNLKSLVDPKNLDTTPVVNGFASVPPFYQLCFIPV

In the case of `c1ccc2c(Oc3nc(Nc4ccc(N5CCOCC5)cc4)c4ncn(C5CCCCC5)c4n3)cccc2c1`, the Potency result in [1], in assay [3], in [5] and in assay [6] was “inactive” throughout. Also, in assay [2], the outcome was “inactive”. Moreover, the Potency in assay [4] is 4.77 µM (active). The activity is 0.484% in assay [7], -22.9% in assay [9] and -3.02% in assay [10]. Further, in [8], the activity change, negative = inhibition was -1.84%.

In the case of `Cc1cnc(Nc2ccc(N3CCN(C)CC3)cc2)nc1Nc1cccc(S(=O)(=O)NC(C)(C)C)c1`, the values for the activity in [7], in assay [9] and in assay [10] were 8.73%, -15.4% and 0.463%, respectively. The activity change, negative = inhibition in assay [8] was -1.34%.

With `CCOC(=O)[C@@H](N)Cc1ccc(-c2cc(O[C@H](c3ccc(Cl)cc3-n3ccc(C)n3)C(F)(F)F)nc(N)n2)cc1`, the activity in assay [7] is -0.461%; in assay [9], -31.8%; in assay [10], -6.64%. Besides, the activity change, negative = inhibition in assay [8] came out at 0%.
